Data from PubChem BioAssay (NCI).
About 79,000 compounds went through this panel and 15% of them were active in at least one assay; those are over-represented in the sample as a whole. Cut-off read from the data, not from the text of the source: active = growth inhibition above about 70%; inactive = the rest.

Assays:
[1] = NCI Yeast Anticancer Drug Screen. Data for the rad50 strain (AID 155);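 note: 0% = growth of vehicle-only cultures of the same strain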; conditions: S. cerevisiae rad50 strain growth inhibition; at 50.0 µM; hits give high values
In short: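 Compounds were tested on a yeast strain with an engineered DNA damage repair alteration; the reported value is growth inhibition normalised to vehicle treatment.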

[2] = NCI Yeast Anticancer Drug Screen. Data for the mec2-1 strain (AID 157); conditions: S. cerevisiae mec2-1 strain, at 50.0 µM, hits give high values
In short: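 Growth inhibition is read against vehicle-treated controls after compound exposure of the mec2-1 yeast strain, which is defective in DNA damage repair or cell cycle control.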

[3] = NCI Yeast Anticancer Drug Screen. Data for the sgs1 mgt1 strain (AID 161);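 note: 0% = growth of cultures given vehicle only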; conditions: S. cerevisiae sgs1 mgt1 strain, at 50.0 µM, hits give high values
In short: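 Compounds are added to genetically altered yeast, and growth is compared with cultures given vehicle alone to give percent inhibition.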

[4] = NCI Yeast Anticancer Drug Screen. Data for the cln2 rad14 strain (AID 165);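 note: 0% = growth equal to vehicle treated cultures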; conditions: S. cerevisiae cln2 rad14 strain, at 50.0 µM, hits give high values
In short: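 Growth inhibition, relative to vehicle-treated controls, is the read-out. The test organism is a yeast strain with defined genetic alterations, cln2 rad14.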

[5] = NCI Yeast Anticancer Drug Screen. Data for the bub3 strain (AID 167); conditions: S. cerevisiae bub3 mutant strain, at 50.0 µM, hits give high values
In short: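 Growth of a checkpoint-deficient yeast mutant is measured after compound exposure. Values represent inhibition relative to vehicle.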

[6] = NCI Yeast Anticancer Drug Screen. Data for the mlh1 rad18 strain (AID 175); conditions: S. cerevisiae mlh1 rad18 strain growth inhibition; at 50.0 µM; hits give high values
In short: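 Cells of a genetically altered yeast strain, deficient in DNA damage repair, were treated with compound. Their growth was then compared with that of vehicle-treated cultures to give inhibition.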

Measured: growth inhibition

Clc1cnc2ccccc2c1
inactive: [1] 24.4% | [2] 6% | [3] 14.1% | [4] 22.8% | [5] 2.7% | [6] 28.8%

O/N=C1/C2C=CC(C2)C1Cl (configuration not stated)
inactive: [1] 1.35% | [2] -5.75% | [3] 11.7% | [4] 13.7% | [5] -10.1% | [6] -16.9%

COc1ccc(C2S/C(=C\c3ccccc3)C(=O)N2NC(=O)Cc2ccccc2)cc1 (configuration not stated)
inactive: [1] -12.8% | [2] -54.2% | [3] -7.5% | [4] -69.7% | [5] -18.6% | [6] -12%

O=CNCCc1ccc2c(c1)[nH]c1ccccc12
inactive: [1] 8.45% | [2] 16.1% | [3] 12.9% | [4] -11.3% | [5] -13.2% | [6] 20.6%

CCCc1nc2ccccc2c(=O)n1/N=C/c1ccc(Cl)cc1
inactive: [1] 0.5% | [2] 7.3% | [3] -0.4% | [4] 5.7% | [5] 0.9% | [6] 7.95%

CCC(=O)C(C)C1(C(=O)OC)NC(=S)NC(=O)C1C#N (configuration not stated)
inactive: [1] 5.4% | [2] -4.75% | [3] -15.8% | [4] -6.4% | [5] -22.1% | [6] -6.1%

CSc1cnn(-c2ccccc2)[n+]1[O-]
inactive: [1] 3.8% | [2] -1.3% | [3] -7.15% | [4] -42.5% | [5] -1.75% | [6] -0.85%

CCN(CC)CCC(CN(C)C)C(C)O (configuration not stated)
inactive: [1] -4.05% | [2] 4.05% | [3] 13.1% | [4] -17.4% | [5] -1.4% | [6] 8.75%

COC(=O)Cc1c(C(=O)OC)c(O)cc(O)c1C(=O)OC
inactive: [1] 5.85% | [2] 5.25% | [3] -10.2% | [4] -14.4% | [5] 12.3% | [6] -5.85%

O=C(NNC(=O)c1ccc2ccccc2c1)c1cccc(Br)c1
inactive: [1] -21.1% | [2] -20.6% | [3] -6.55% | [4] 10.1% | [5] -5.6% | [6] -7.95%

C=C1C(=O)OC2CC3(C)C=CC(=O)C(=C)C3CC12 (configuration not stated)
inactive: [1] 6.75% | [2] 20.6% | [3] 34.4% | [4] 39.9% | [5] 26.8% | [6] 23.4%

CC1OC(O)CC(NC(=O)C(F)(F)F)C1O (configuration not stated)
inactive: [1] 3.6% | [2] -4.35% | [3] 9.65% | [4] -21.9% | [5] -1.1% | [6] -0.1%

CC[N+](C)(C)CCOP(=O)(c1ccccc1)c1ccccc1
inactive: [1] 2.4% | [2] 6.35% | [3] -15.1% | [4] 4.6% | [5] -2.2% | [6] 9.5%

COc1ccc(C(=O)/C=C/c2ccc(OC)c(OC)c2OC)c(O)c1
inactive: [1] 17.6% | [2] 1.4% | [3] -8.55% | [4] -18.5% | [5] 16.6% | [6] 14.7%

CCOC(=O)C1(C(=O)OCC)C(C#N)(C#N)C1(C#N)C#N
inactive: [1] -0.8% | [2] 1.75% | [3] -7.2% | [4] -7.3% | [5] -1.65% | [6] -11.3%

CC(C)CC(=O)Cc1ccccc1
inactive: [1] 18.8% | [2] 14.7% | [3] 19.2% | [4] -52.7% | [5] -2.2% | [6] -0.2%

COc1cc([N+](=O)[O-])ccc1C(=O)NC(CCC(=O)O)C(=O)O (configuration not stated)
inactive: [1] -12.6% | [2] -19.9% | [3] 19.1% | [4] -20.4% | [5] 28.6% | [6] -22.1%

Cn1nc(-c2ccccc2)c([N+](=O)[O-])c1NCc1ccccc1
inactive: [1] -0.8% | [2] -1.95% | [3] -4.4% | [4] -29.1% | [5] 6.4% | [6] 1.15%

CC1(C)C(=O)N2c3ccccc3C3(CC(N4C(=O)c5ccccc5C4=O)C(=O)O3)C2N1C(=O)OCc1ccccc1 (configuration not stated)
inactive: [1] 26.1% | [2] 13.8% | [3] 9.35% | [4] 15.2% | [5] 14.1% | [6] -13.1%

CCOCCN1CCN(CCOCC)CC1
inactive: [1] -11.9% | [2] -9.75% | [3] -9.65% | [4] -18.4% | [5] 27.6% | [6] 14%

CC(=O)CC(=O)NC(C)c1ccccc1 (configuration not stated)
inactive: [1] -4.05% | [2] -12.8% | [3] -4.65% | [4] -18.5% | [5] -7.3% | [6] 3.2%

NC1=NC(c2ccc(Cl)cc2)N(c2ccc(S(N)(=O)=O)cc2)C(N)=N1 (configuration not stated)
inactive: [1] 9.05% | [2] -4.35% | [3] -24.5% | [4] -21.9% | [5] -11.3% | [6] 21.6%

CSC1=C(C#N)C(=O)N(c2ccc(C)cc2)C(=O)C1C#N (configuration not stated)
inactive: [1] 26.1% | [2] 12.2% | [3] 31.1% | [4] 24.4% | [5] 5.5% | [6] 20.3%

O=c1/c(=C/c2ccc(Cl)cc2)sc2nc(-c3ccccc3)nn12
inactive: [1] 0.85% | [2] 7.75% | [3] 8.8% | [4] -6.75% | [5] -12.8% | [6] 23.6%

COc1ccccc1NC(=O)CC(C)=O
inactive: [1] 7% | [2] -5.9% | [3] 7.8% | [4] -11.6% | [5] -15.8% | [6] -8.5%

COc1ccc2c(c1)CCC1C2CCC2(C)C(=O)C(n3cnc4c(=S)nc[nH]c43)CC12 (configuration not stated)
inactive: [1] 42.3% | [2] 24.4% | [3] 50% | [4] 34.5% | [5] 14.2% | [6] 51.8%

Nc1c(Cl)ncnc1NCCc1ccccc1
inactive: [1] -3.35% | [2] -16.1% | [3] -15.4% | [4] -45.1% | [5] -11.8% | [6] -11.8%

NC(=S)NCc1ccccc1C(O)c1ccccc1 (configuration not stated)
inactive: [1] 18.8% | [2] 13.8% | [3] -0.75% | [4] 18.3% | [5] 18.5% | [6] 21.2%

O=C(OCC1OC(n2nc(SCc3ccccc3)c(=S)[nH]c2=O)C(OC(=O)c2ccccc2)C1OC(=O)c1ccccc1)c1ccccc1 (configuration not stated)
inactive: [1] 1.05% | [2] 0.35% | [3] 14.2% | [4] -46.9% | [5] -5.7% | [6] 31.8%

c1ccc(CCc2ccnc3ccccc23)cc1
inactive: [1] 8.15% | [2] 3.1% | [3] -2.9% | [4] 1.6% | [5] 9.15% | [6] 5.55%

CC1CCC(C(C)C)C(OC2(c3ccccc3)OC(=O)c3ccccc32)C1 (configuration not stated)
inactive: [1] 23.7% | [2] -5.7% | [3] 15.4% | [4] 8.55% | [5] 8.65% | [6] 16.4%

C=CCn1c(=S)sc2c(=O)[nH]cnc21
inactive: [1] 14.6% | [2] 1.7% | [3] 25.8% | [4] 22.3% | [5] 8.15% | [6] 11.4%

C#CC(OC(=O)c1cc([N+](=O)[O-])cc([N+](=O)[O-])c1)C1OC(C)(C)OC1C1COC(C)(C)O1 (configuration not stated)
inactive: [1] 27% | [2] 26.4% | [3] 57.1% | [4] -1% | [5] 7.25% | [6] 58.5%

CCCCCCCC(=O)N1CCCC(C)C1 (configuration not stated)
inactive: [1] -7.8% | [2] -25.8% | [3] 9.3% | [4] -5.75% | [5] -35.3% | [6] -3.9%

CCC1C(=O)OCc2c1cc1n(c2=O)C(CC)c2c-1nc1ccccc1c2Cl (configuration not stated)
inactive: [1] 57.4% | [2] 14.6% | [3] 8.15% | [4] -28.3% | [5] -2.95% | [6] 4.55%

Cn1c2ccccc2c2ccc3c(c21)C(=O)NC3=O
inactive: [1] 15.6% | [2] 10.7% | [3] -7.75% | [4] -7.7% | [5] -21.9% | [6] 13.3%

C=CCNc1ccc(C)cc1
inactive: [1] 16.5% | [2] -8.15% | [3] 20.1% | [4] 13.4% | [5] -5% | [6] 20.4%

Cc1ccc(S(=O)(=O)N2CCC(N)=N2)cc1
inactive: [1] 4.8% | [2] -6.7% | [3] -3.75% | [4] -18.4% | [5] 0.45% | [6] -4.85%

CC(=O)C1COC(O)C1C (configuration not stated)
inactive: [1] -5.45% | [2] -21.9% | [3] -15.2% | [4] 13.4% | [5] -24.6% | [6] 2.05%

BrC1C2=C(c3ccccc31)C(Br)c1ccccc12 (configuration not stated)
inactive: [1] 14.9% | [2] 4.05% | [3] 15.3% | [4] 28.8% | [5] -12.3% | [6] 1.7%

NC(=O)CNC(=O)[C@@H]1CC(OCCC(=O)O)CN1C(=O)C1CCCN1C(=O)OCc1ccccc1 (some centres not stated)
inactive: [1] 0.05% | [2] -0.8% | [3] 1.8% | [4] 6.25% | [5] 1.3% | [6] 6.75%

CCOC(=O)NN(C(=O)OCC)c1c(NC)n(C)c(=O)n(C)c1=O
inactive: [1] -23.4% | [2] 7.1% | [3] -7.7% | [4] -23.8% | [5] 11.1% | [6] 13.3%
